Key:
Assay in all cases: thermal shift delta Tm vs DMSO control; higher = stronger stabilization (binding)
Conditions in all cases: 12.5 µM; protein concentration 2 µM
[1] = test system: LOC_OS02G45750-cb003
Outline: (§1)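 Compounds dissolved in DMSO were added to purified rice kinase domain constructs, which had been expressed in E. coli, for differential scanning fluorimetry. Each well held 19.5 μl of 2 μM kinase in 100 mM potassium phosphate pH 7.5, 150 mM NaCl, 10% glycerol and 5 × SYPRO Orange. Fluorescence was followed from 25°C to 95°C at a rate of 0.05°C/s. Shifts in Boltzmann-fitted melting temperature are triplicate means relative to DMSO-only protein.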

[2] = test system: LOC_OS02G54510-cb004
Outline: as §1

[3] = test system: LOC_OS03G04050-cb001
Outline: as §1

[4] = test system: LOC_OS03G12390-cb001
Outline: as §1

[5] = test system: LOC_OS03G27990-cb004
Outline: as §1

[6] = test system: LOC_OS03G50450-cb001
Outline: as §1

[7] = test system: LOC_OS03G50810-cb003
Outline: as §1

[8] = test system: LOC_OS04G35114-cb001
Outline: as §1

[9] = test system: T1, LOC_OS04G38480-cb003
T1 sequence (whole entry): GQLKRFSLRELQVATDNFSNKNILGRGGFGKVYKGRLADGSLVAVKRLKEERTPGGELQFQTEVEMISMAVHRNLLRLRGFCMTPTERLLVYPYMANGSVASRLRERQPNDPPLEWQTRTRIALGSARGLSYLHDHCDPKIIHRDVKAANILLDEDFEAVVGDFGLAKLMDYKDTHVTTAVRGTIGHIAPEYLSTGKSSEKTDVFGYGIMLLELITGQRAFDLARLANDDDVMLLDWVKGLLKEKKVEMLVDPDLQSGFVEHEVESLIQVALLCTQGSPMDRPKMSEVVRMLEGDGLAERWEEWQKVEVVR
Outline: as §1

[10] = test system: T2, LOC_OS04G41100-cb001
T2 sequence (whole entry): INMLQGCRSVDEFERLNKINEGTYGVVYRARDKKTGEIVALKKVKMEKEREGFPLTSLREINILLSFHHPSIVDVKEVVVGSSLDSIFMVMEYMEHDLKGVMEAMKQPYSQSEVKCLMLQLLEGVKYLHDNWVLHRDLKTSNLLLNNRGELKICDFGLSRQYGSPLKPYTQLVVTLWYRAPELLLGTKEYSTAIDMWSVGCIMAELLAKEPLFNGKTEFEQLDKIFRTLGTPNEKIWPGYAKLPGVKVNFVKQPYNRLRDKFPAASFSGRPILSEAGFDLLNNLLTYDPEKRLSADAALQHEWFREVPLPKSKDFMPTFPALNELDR
Outline: as §1

[11] = test system: LOC_OS04G57630-cb004
Outline: as §1

[12] = test system: LOC_OS05G07850-cb002
Outline: as §1

[13] = test system: LOC_OS05G16824-cb004
Outline: as §1

[14] = test system: LOC_OS05G28520-cb001
Outline: as §1

[15] = test system: LOC_OS05G30820-cb001
Outline: as §1

[16] = test system: LOC_OS05G43570-cb004
Outline: as §1

[17] = test system: LOC_OS06G16330-cb003
Chain of LOC_OS06G16330-cb003 (as listed by the source): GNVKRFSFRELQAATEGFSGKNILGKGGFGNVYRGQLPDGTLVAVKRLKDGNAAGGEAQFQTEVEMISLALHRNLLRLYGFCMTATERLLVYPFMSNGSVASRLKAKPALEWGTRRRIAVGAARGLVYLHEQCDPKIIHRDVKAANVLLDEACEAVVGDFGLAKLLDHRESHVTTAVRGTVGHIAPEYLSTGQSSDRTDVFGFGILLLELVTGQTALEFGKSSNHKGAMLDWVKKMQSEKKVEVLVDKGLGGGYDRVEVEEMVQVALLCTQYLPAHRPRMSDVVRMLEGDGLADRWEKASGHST
Outline: as §1

[18] = test system: T3, LOC_OS06G22820-cb001
T3 sequence (whole entry): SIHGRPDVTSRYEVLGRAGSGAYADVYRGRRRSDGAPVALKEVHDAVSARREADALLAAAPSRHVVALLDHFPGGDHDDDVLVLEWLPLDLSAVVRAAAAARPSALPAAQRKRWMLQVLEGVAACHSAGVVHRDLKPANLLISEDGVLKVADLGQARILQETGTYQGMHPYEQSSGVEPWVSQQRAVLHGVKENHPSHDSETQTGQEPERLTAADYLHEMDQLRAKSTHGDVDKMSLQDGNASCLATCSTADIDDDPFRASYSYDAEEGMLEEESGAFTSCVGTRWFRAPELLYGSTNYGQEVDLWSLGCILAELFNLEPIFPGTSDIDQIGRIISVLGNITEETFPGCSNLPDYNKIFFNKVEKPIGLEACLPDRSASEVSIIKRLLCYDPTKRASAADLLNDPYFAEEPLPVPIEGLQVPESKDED
Outline: as §1

[19] = test system: LOC_OS07G06570-cb004
Outline: as §1

[20] = test system: LOC_OS07G07230-cb001
Outline: as §1

Row | SMILES | thermal shift delta Tm [1] | thermal shift delta Tm [2] | thermal shift delta Tm [3] | thermal shift delta Tm [4] | thermal shift delta Tm [5] | thermal shift delta Tm [6] | thermal shift delta Tm [7] | thermal shift delta Tm [8] | thermal shift delta Tm [9] | thermal shift delta Tm [10] | thermal shift delta Tm [11] | thermal shift delta Tm [12] | thermal shift delta Tm [13] | thermal shift delta Tm [14] | thermal shift delta Tm [15] | thermal shift delta Tm [16] | thermal shift delta Tm [17] | thermal shift delta Tm [18] | thermal shift delta Tm [19] | thermal shift delta Tm [20]
1 | NC(=O)c1cnc2[nH]ccc2c1N[C@@H]1[C@@H]2CC3C[C@H]1C[C@@](O)(C3)C2 | 8.38 °C | 2.49 °C | -0.03 °C | 7.42 °C | 4.38 °C | 3.97 °C | 4.9 °C | 3.87 °C | 2.99 °C | 1.15 °C | 1.22 °C | 12.5 °C | 8.26 °C | 0.32 °C | 2.71 °C | 0.73 °C | 5.88 °C | 0.43 °C | 1.29 °C | 0.84 °C
2 | CN1CCN(c2ccc(-c3ccncc3-c3cc(F)c(O)c(F)c3)cc2)CC1 | 0.61 °C | 0.42 °C | 0.42 °C | -0.07 °C | 0.3 °C | 0.59 °C | 0.5 °C | 1.01 °C | 1.07 °C | 0.43 °C | 0.24 °C | 3.75 °C | -0.65 °C | 0.95 °C | 0.41 °C | 0.25 °C | 1.09 °C | 0.54 °C | 0.48 °C | 0.18 °C
3 | Cc1ccccc1CN1C2=NCCN2C(=O)C2=C1CCN(Cc1ccccc1)C2 [TIC10 Analogue] | -0.1 °C | 0.13 °C | 0.49 °C | -0.16 °C | 0.09 °C | 0.31 °C | 0.21 °C | 0.79 °C | 0.2 °C | 0.45 °C | -0.16 °C | -0.89 °C | -2.52 °C | 0.56 °C | 0.36 °C | 0.33 °C | -0.41 °C | 0.74 °C | 1.19 °C | 0.09 °C
4 | Cc1cc(NC(=O)c2cccc(NC(=O)/C=C/CN(C)C)c2)ccc1Nc1nccc(-c2cccnc2)n1 | 3.5 °C | 0.3 °C | 1.05 °C | 2.05 °C | 0.81 °C | 1.19 °C | 1.1 °C | 1.79 °C | 1.17 °C | 0.83 °C | 7.66 °C | 2.7 °C | 1.96 °C | 1.08 °C | 0.57 °C | 0.56 °C | 2.18 °C | 1.05 °C | 1.56 °C | -0.14 °C
5 | CCOc1cc(N2CCC(O)CC2)ccc1Nc1ncc2c(n1)N(C)c1ccccc1C(=O)N2C | -0.35 °C | -0.02 °C | 0.11 °C | 2.48 °C | -0.12 °C | 0.38 °C | 0.11 °C | 0.71 °C | 1.18 °C | 0.38 °C | -0.09 °C | 1.85 °C | -1.07 °C | 0.32 °C | 0.48 °C | 0.23 °C | 0.05 °C | 0.49 °C | 1.48 °C | 0.47 °C
6 | Cc1ccc(CNc2ncnc3ccc(-c4ccc(CO)o4)cc23)o1 | 1.72 °C | 0.02 °C | 0.46 °C | 1.65 °C | 0.24 °C | 0.03 °C | -0.19 °C | 4.83 °C | 0.75 °C | 1.05 °C | 2.38 °C | 4.33 °C | -5.36 °C | -0.16 °C | 0.29 °C | 0.04 °C | 2.56 °C | 0.43 °C | 1.5 °C | 0.62 °C
